Assay results taken from ChEMBL document CHEMBL1961873, “Compounds: GSK PKIS; Assays: Nanosyn kinase panel” (2012).

Key:
[1] = target: Tyrosine-protein kinase receptor UFO (Homo sapiens) (UniProt P30530); conditions: at 1 µM
[2] = target: Tyrosine-protein kinase Blk (Homo sapiens) (UniProt P51451); conditions: at 0.1 µM
[3] = target: Tyrosine-protein kinase Blk (Homo sapiens) (UniProt P51451); conditions: at 1 µM
[4] = target: T1, Cytoplasmic tyrosine-protein kinase BMX (Homo sapiens) (UniProt P51813); conditions: at 0.1 µM
T1 sequence (whole entry): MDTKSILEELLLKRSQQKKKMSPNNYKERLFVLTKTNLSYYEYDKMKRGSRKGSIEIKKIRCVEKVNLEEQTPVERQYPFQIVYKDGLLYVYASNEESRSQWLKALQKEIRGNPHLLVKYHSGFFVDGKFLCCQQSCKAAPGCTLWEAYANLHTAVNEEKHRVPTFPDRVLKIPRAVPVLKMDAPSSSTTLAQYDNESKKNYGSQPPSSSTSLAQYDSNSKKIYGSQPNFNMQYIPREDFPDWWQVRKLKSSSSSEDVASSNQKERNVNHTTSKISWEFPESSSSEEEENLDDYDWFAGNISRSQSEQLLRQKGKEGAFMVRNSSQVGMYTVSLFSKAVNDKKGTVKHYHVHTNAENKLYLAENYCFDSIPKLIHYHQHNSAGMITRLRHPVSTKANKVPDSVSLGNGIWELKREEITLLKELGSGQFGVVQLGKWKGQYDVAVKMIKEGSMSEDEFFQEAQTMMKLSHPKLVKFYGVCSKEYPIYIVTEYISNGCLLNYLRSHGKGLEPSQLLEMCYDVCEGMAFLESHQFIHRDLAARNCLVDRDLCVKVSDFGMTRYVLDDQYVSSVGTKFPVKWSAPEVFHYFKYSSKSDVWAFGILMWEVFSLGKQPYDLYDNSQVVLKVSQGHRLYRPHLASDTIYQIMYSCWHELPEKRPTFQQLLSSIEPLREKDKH

[5] = target: T1, Cytoplasmic tyrosine-protein kinase BMX (Homo sapiens); conditions: at 1 µM
[6] = target: Protein-tyrosine kinase 6 (Homo sapiens) (UniProt Q13882); conditions: at 0.1 µM
[7] = target: Protein-tyrosine kinase 6 (Homo sapiens) (UniProt Q13882); conditions: at 1 µM
[8] = target: Tyrosine-protein kinase BTK (Homo sapiens) (UniProt Q06187); conditions: at 0.1 µM
[9] = target: Tyrosine-protein kinase BTK (Homo sapiens) (UniProt Q06187); conditions: at 1 µM
[10] = target: Tyrosine-protein kinase CSK (Homo sapiens) (UniProt P41240); conditions: at 0.1 µM
[11] = target: Tyrosine-protein kinase CSK (Homo sapiens) (UniProt P41240); conditions: at 1 µM
[12] = target: T2, Discoidin domain-containing receptor 2 (Homo sapiens) (UniProt Q16832); conditions: at 0.1 µM
T2 sequence (whole entry): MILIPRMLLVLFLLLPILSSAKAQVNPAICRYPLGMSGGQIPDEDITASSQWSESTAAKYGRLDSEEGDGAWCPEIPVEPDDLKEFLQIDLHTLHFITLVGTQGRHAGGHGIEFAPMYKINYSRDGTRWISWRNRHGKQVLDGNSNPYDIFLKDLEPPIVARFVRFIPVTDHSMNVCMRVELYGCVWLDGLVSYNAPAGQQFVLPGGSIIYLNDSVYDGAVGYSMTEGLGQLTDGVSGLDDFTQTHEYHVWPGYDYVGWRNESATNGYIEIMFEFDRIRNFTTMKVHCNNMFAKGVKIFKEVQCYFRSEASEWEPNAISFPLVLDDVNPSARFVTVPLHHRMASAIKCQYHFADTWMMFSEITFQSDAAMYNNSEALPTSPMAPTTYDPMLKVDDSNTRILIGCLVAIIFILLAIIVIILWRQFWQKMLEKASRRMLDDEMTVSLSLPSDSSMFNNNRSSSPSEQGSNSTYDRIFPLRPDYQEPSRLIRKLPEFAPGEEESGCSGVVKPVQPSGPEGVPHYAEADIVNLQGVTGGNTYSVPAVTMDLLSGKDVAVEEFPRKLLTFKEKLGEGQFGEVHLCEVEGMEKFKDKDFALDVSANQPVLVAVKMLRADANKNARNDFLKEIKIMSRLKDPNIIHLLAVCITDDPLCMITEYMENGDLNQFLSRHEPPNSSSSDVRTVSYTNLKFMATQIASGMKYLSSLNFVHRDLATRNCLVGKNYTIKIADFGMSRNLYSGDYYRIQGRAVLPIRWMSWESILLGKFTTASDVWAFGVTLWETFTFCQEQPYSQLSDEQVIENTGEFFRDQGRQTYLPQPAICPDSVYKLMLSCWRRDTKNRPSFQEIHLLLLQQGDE

[13] = target: T2, Discoidin domain-containing receptor 2 (Homo sapiens); conditions: at 1 µM
[14] = target: Epidermal growth factor receptor (Homo sapiens) (UniProt P00533); conditions: at 0.1 µM
[15] = target: Epidermal growth factor receptor (Homo sapiens) (UniProt P00533); conditions: at 1 µM
[16] = test system: Epidermal growth factor receptor (Homo sapiens), P00533 [L858R]; conditions: at 0.1 µM
[17] = test system: Epidermal growth factor receptor (Homo sapiens), P00533 [L858R]; conditions: at 1 µM
[18] = test system: Epidermal growth factor receptor (Homo sapiens), P00533 [L861Q]; conditions: at 0.1 µM
[19] = test system: Epidermal growth factor receptor (Homo sapiens), P00533 [L861Q]; conditions: at 1 µM
[20] = test system: Epidermal growth factor receptor (Homo sapiens), P00533 [T790M]; conditions: at 0.1 µM
Epidermal growth factor receptor (Homo sapiens), P00533 [T790M], sequence (P00533 whole entry T790M): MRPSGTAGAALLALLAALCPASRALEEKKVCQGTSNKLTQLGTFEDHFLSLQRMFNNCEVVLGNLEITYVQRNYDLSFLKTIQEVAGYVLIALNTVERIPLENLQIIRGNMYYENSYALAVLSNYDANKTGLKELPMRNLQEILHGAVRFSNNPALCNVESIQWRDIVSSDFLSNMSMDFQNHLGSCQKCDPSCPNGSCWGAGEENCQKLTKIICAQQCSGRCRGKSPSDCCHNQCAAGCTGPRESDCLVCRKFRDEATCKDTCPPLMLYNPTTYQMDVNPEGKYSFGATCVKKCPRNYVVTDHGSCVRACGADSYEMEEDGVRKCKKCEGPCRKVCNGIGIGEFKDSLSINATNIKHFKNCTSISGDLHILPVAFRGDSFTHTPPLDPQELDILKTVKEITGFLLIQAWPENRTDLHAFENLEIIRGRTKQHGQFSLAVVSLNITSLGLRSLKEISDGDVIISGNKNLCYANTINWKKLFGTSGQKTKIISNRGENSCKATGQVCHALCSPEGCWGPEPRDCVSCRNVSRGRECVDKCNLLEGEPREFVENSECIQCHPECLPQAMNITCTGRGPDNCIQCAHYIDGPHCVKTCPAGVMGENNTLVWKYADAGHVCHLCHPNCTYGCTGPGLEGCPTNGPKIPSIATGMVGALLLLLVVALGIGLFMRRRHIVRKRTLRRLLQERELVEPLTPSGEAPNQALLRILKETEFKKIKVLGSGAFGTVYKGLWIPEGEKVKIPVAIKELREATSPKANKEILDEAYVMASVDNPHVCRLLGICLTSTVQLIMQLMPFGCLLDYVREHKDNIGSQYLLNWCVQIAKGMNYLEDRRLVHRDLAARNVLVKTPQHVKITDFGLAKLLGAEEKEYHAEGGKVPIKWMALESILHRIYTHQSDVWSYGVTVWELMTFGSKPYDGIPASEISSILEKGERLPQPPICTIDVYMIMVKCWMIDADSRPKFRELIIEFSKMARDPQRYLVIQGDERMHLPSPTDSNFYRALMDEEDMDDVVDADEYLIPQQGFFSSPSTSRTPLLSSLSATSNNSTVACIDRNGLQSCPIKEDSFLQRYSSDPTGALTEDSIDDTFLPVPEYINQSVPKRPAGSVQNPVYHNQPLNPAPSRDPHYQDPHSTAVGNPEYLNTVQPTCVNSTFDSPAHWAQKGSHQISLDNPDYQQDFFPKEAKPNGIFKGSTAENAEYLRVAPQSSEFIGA

Tyrosine-protein kinase BTK (Homo sapiens), sequence (Q06187 whole entry): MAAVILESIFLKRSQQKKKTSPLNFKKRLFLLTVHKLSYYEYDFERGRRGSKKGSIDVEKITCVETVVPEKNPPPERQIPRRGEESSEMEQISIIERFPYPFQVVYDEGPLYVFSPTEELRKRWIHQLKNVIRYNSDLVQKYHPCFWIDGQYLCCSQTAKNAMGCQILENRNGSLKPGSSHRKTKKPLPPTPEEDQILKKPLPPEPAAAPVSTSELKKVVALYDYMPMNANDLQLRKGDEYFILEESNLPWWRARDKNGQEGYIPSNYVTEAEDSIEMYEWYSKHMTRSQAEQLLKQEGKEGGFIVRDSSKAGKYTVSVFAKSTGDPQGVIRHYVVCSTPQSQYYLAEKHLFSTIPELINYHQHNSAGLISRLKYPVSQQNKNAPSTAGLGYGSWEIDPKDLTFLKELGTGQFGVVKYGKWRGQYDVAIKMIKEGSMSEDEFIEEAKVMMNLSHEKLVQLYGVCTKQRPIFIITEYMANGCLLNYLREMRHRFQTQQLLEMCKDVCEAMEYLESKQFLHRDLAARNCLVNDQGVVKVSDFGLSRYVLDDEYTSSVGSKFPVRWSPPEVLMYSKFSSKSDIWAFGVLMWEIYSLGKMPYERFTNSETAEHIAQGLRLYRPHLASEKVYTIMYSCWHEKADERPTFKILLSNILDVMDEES
Epidermal growth factor receptor (Homo sapiens), P00533 [L858R], sequence (P00533 whole entry L858R): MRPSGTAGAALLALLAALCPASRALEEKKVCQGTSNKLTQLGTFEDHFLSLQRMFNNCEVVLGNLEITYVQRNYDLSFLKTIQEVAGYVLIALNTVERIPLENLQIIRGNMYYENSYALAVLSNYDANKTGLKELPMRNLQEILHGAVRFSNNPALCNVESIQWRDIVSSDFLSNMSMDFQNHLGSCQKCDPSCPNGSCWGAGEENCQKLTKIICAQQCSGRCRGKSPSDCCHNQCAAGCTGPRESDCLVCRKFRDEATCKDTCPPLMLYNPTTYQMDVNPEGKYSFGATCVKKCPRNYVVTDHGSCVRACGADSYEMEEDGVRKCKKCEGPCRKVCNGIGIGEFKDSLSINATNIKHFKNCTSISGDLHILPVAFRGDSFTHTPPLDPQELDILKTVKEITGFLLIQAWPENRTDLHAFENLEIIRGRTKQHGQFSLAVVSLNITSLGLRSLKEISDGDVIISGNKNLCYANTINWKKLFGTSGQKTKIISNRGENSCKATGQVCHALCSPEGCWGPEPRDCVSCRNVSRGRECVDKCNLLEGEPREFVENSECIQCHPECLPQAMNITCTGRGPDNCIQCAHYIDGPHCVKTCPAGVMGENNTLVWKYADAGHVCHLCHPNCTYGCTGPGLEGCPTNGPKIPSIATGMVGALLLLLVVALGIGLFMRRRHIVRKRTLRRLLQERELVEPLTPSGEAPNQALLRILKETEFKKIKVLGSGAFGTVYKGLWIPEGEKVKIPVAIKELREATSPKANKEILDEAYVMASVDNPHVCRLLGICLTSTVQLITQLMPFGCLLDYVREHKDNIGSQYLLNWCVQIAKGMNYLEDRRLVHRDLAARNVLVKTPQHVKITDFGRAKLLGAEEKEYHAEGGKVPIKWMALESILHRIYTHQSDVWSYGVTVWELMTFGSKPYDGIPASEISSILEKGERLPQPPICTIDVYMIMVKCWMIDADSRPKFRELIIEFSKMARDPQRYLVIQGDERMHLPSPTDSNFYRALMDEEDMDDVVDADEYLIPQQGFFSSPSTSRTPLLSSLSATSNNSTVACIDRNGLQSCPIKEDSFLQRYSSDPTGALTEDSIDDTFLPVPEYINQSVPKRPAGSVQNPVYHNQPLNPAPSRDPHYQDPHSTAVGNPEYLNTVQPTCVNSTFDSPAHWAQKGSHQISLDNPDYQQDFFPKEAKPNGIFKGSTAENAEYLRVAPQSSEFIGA
Protein-tyrosine kinase 6 (Homo sapiens), sequence (Q13882 whole entry, looked up): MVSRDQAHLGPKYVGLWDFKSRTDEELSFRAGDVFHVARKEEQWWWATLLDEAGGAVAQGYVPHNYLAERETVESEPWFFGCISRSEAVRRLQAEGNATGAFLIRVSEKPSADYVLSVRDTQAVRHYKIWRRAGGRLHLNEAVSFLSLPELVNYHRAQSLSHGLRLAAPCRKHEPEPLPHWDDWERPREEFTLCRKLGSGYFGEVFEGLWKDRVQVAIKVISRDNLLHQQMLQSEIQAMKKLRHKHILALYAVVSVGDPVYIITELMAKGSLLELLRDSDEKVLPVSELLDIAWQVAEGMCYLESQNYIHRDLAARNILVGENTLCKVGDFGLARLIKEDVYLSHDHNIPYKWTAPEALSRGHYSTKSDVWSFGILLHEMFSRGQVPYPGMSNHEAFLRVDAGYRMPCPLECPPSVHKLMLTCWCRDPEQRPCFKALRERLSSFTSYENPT
Tyrosine-protein kinase receptor UFO (Homo sapiens), sequence (P30530 whole entry): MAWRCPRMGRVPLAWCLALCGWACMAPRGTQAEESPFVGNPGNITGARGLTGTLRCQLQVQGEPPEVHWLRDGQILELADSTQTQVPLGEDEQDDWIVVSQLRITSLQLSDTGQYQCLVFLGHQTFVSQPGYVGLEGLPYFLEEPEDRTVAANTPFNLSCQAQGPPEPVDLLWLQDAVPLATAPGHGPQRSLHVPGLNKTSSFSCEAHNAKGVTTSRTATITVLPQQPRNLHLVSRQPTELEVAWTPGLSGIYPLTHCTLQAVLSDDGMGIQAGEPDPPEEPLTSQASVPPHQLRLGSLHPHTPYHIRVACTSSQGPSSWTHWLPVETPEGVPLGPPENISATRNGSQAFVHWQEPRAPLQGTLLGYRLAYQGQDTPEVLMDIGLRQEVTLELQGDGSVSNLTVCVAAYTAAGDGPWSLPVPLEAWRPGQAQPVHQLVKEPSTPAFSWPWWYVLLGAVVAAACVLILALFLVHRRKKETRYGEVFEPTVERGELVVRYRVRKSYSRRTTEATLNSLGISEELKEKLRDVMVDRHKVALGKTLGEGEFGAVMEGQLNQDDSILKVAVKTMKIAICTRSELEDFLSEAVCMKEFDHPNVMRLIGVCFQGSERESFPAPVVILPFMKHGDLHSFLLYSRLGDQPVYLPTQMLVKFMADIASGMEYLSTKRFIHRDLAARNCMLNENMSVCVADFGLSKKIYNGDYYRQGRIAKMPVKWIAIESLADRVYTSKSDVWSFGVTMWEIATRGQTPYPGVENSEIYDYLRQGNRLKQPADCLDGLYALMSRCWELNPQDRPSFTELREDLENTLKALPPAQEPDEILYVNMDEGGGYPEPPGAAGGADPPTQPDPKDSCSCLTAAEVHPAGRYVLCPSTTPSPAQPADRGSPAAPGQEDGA
Tyrosine-protein kinase Blk (Homo sapiens), sequence (P51451 2-505 limits assumed): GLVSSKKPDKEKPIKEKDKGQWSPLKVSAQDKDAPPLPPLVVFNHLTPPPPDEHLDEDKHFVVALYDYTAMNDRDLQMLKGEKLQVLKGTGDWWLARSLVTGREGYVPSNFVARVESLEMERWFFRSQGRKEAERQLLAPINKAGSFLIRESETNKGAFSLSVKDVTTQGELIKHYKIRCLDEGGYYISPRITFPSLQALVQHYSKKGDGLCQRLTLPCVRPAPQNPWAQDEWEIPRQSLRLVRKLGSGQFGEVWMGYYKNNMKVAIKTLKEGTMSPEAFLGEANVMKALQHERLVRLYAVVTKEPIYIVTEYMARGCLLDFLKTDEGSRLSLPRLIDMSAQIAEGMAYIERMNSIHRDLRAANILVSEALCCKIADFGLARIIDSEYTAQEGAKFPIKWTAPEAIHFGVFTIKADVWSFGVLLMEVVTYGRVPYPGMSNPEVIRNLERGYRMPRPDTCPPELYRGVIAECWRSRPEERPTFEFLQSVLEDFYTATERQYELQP

Compound	inhibition [1] [%]	inhibition [2] [%]	inhibition [3] [%]	inhibition [4] [%]	inhibition [5] [%]	inhibition [6] [%]	inhibition [7] [%]	inhibition [8] [%]	inhibition [9] [%]	inhibition [10] [%]	inhibition [11] [%]	inhibition [12] [%]	inhibition [13] [%]	inhibition [14] [%]	inhibition [15] [%]	inhibition [16] [%]	inhibition [17] [%]	inhibition [18] [%]	inhibition [19] [%]	inhibition [20] [%]
O=C1Nc2ccccc2/C1=C/Nc1ccc(-n2cncn2)cc1	-3.55	3.13	19.7	6.8	4.54	3.56	6	0.25	-0.4	3.03	7.33	-0.37	0.37	4.22	4.08	2.81	4.05	3.11	4.38	2.21
C/C(Nc1ccc(S(N)(=O)=O)cc1)=C1/C(=O)Nc2ccccc21	10.5	-0.72	12	-4.07	-0.17	-2.78	-1.43	-2.32	-1.09	-5.47	-4	-0.09	0.07	-1.34	2.48	-0.73	0.1	0.08	0.01	-0.56
CCc1nccc2c1nc(-c1nonc1N)n2CC	2.17	0.44	1.64	-1.94	2.51	-3.14	-0.37	-0.56	0.41	1.3	-3.01	1.17	2.38	6.7	7.54	0.22	-2.09	-1.13	-0.05	-1.16
COc1cccc(-n2cnc3c(N/N=C/c4ccncc4)ncnc32)c1	-2.08	-0.3	15.8	-0.75	16.1	0.43	15.2	-2.61	-2.79	1.91	7.17	-0.19	1.99	2.02	8.31	5.72	30.8	1.61	10.6	-0.92
Fc1ccc(-c2ncn(C3CCNCC3)c2-c2ccnc(Oc3ccc4c(c3)OCO4)n2)cc1	-5.79	4.26	5.32	5.5	5.87	4.19	5.5	-0.46	0.77	3.85	6.08	6.32	7.88	5.59	13.1	4.4	18.7	3.06	10.2	2.39
O=C1Nc2ccc(I)cc2C1=Cc1cc(Br)c(O)c(Br)c1	-7.49	1.48	3.74	2.64	7.27	3.26	6.68	-1.22	-0.86	-2.19	4.94	1.45	3.44	2.85	-1.18	-1.9	2.8	2.43	3.74	0.08
CCS(=O)(=O)c1ccc(OC)c(Nc2ncc(-c3cccc(-c4ccccc4F)c3)o2)c1	2.28	8.74	55.5	-4.54	9.3	1.06	10.8	-0.93	3.93	0.57	4.82	4.99	30.8	4.07	23.3	14.1	62.1	4.78	24.4	-1.94
COc1ccc2cc(-c3c(-c4ccncc4)nc(-c4ccc(S(C)(=O)=O)cc4C)n3C)ccc2c1	-4.46	3.03	7.1	5.32	3.88	29	85	-2.49	0.28	3.76	7.9	-1.21	-5.12	0.26	6.12	1.94	10.5	2.4	10.6	1.37
COc1cccc(/C=N/Nc2ncnc3c2cnn3-c2cccc(OC)c2)c1	-4.88	1.56	4.98	2.16	5.64	2.5	5.61	-0.27	-1.35	2.79	3.91	1.34	2.5	1.31	2.97	2.05	8.79	1.95	4.05	0.54
C[C@@H](Oc1cc(-n2cnc3ccc(OCC4CCN(C)CC4)cc32)sc1C(N)=O)c1ccccc1Cl	3.11	2.92	10.4	0.11	2.71	5.93	6.07	0	0.95	5.15	3.59	2.64	8.53	3.04	3.73	4.5	19.8	1.43	5.89	1.15
CS(=O)(=O)CCNCc1ccc(-c2ccc3ncnc(Nc4ccc(OCc5ccccc5)c(Br)c4)c3c2)o1	-7.91	-0.29	3.05	3.44	0.49	4.61	11.8	-3.57	-0.34	0.44	4.59	1.43	1.04	69.5	81.6	49.3	91.2	48.1	83.7	4.96
Fc1ccc(-c2nc3n(c2-c2ccncc2)CCS3)cc1	-3.95		-0.49	2.02	4.87	-1.54	4.07	-2.44	-3.5	7.37	4.61	2.36	4.83	0.92	3.39	5.61	14.5	2.5	1.57	1.65
Cc1ccc(C(=O)NC(C)C)cc1-c1ccc(C(=O)NCC2CC2)cc1	4.77	-1.25	-1.6	-4.33	-4.09	-3.3	-4.09	-0.46	-1.32	-7.18		-0.36	0.09	0.3	1.34	-1.62	-1.21	-0.86	-2.64	-0.77
NC(=O)c1cc(-c2ccc(F)cc2)cc(-c2ccncc2)c1N	-4.61	2.33	4.55	7.08	7.6	3.05	5.71	0.21	-0.9	0.77	5.4	1.42	2.13	-0.24	5.03	5.96	7.27	4.19	7.37	1.23
